# Laboratory results as given in article PMC7862700, “An all-to-all approach to the identification of sequence-specific readers for epigenetic DNA modifications on cytosine”.
# Key:
# Test in all cases: DAPPL (digital affinity profiling via proximity ligation, sequencing); 10 mM Tris-HCl pH 7.5, 50 mM NaCl, 1 mM DTT, 4% glycerol, room temperature, 30 min; GST-TFs on glutathione beads, 16-mer random dsDNA library, 0.1% formaldehyde crosslink after washing; high values mean tight binding
# FEV = target: T1, FEV (Homo sapiens, UniProt Q99581 1-238); settings: protein: recombinant; tags: N-terminal GST; dsDNA, one strand shown
# T1 sequence: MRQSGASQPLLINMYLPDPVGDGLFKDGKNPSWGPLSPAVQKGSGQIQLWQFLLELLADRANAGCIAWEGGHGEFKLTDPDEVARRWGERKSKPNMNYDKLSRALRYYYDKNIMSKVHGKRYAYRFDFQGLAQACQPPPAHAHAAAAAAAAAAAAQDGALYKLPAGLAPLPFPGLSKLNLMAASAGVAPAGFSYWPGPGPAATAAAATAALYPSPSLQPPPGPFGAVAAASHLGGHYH
# Procedure, shortened: (§1)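 Binding signal is given per hexamer as its read frequency for a factor divided by its frequency in the tag-only sample. GST-fused human transcription factors were expressed in yeast, captured on glutathione beads, barcoded with DNA and pooled with that sample, then incubated with 200 nmole of a 16-mer random double-stranded DNA library in Tris/NaCl/DTT/glycerol buffer for 30 min at room temperature. The pools were then washed, crosslinked, proximity-ligated, amplified by PCR and sequenced on an Illumina NextSeq500.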
# ETV5 = ETV5 (Homo sapiens, UniProt P41161 1-510); settings: protein: recombinant; tags: N-terminal GST; dsDNA, one strand shown
# ETV5, sequence (P41161 whole entry): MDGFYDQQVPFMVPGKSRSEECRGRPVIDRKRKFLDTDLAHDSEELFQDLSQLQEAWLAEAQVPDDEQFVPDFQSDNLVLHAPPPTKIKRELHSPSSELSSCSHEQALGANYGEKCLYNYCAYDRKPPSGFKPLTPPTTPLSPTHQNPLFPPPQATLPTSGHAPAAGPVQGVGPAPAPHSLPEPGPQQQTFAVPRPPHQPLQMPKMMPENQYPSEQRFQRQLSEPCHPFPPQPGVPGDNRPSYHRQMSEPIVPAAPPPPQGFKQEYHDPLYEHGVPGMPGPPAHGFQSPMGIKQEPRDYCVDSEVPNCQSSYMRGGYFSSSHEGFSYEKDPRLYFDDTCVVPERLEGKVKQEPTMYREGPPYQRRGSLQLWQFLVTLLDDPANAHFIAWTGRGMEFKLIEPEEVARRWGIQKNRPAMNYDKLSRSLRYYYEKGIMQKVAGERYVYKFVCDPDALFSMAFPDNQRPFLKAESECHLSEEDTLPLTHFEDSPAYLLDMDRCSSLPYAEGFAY
# Procedure, shortened: as §1
# HSF1 = HSF1 (Homo sapiens, UniProt Q00613 1-529); settings: protein: recombinant; tags: N-terminal GST; chain copies: 3; dsDNA, one strand shown
# HSF1, sequence (Q00613 whole entry): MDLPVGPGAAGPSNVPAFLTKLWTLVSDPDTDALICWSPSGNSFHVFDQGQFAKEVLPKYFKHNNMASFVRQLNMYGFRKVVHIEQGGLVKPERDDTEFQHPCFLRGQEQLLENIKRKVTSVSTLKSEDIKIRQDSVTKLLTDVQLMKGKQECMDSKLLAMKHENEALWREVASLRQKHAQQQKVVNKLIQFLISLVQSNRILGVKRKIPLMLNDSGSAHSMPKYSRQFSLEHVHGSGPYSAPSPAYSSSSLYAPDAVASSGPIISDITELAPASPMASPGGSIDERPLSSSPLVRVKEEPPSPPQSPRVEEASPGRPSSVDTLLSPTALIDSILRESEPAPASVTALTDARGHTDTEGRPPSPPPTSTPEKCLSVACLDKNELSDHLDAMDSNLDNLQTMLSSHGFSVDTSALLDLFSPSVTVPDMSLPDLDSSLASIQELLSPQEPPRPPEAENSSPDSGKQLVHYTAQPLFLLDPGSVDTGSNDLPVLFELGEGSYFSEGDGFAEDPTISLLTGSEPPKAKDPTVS
# Procedure, shortened: as §1
# SPIC = target: T2, SPIC (Homo sapiens, UniProt Q8N5J4 1-248); settings: protein: recombinant; tags: N-terminal GST; dsDNA, one strand shown
# T2 sequence: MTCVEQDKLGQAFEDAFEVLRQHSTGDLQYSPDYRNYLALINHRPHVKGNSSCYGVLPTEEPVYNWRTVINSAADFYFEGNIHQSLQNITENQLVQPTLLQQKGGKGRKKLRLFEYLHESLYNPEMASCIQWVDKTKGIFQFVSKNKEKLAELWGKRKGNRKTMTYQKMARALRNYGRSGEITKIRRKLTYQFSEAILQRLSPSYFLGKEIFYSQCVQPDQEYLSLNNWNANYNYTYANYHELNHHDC
# Procedure, shortened: as §1
# ELF4 = ELF4 (Homo sapiens, UniProt Q99607 1-663); settings: protein: recombinant; tags: N-terminal GST; dsDNA, one strand shown
# ELF4, sequence (Q99607 whole entry): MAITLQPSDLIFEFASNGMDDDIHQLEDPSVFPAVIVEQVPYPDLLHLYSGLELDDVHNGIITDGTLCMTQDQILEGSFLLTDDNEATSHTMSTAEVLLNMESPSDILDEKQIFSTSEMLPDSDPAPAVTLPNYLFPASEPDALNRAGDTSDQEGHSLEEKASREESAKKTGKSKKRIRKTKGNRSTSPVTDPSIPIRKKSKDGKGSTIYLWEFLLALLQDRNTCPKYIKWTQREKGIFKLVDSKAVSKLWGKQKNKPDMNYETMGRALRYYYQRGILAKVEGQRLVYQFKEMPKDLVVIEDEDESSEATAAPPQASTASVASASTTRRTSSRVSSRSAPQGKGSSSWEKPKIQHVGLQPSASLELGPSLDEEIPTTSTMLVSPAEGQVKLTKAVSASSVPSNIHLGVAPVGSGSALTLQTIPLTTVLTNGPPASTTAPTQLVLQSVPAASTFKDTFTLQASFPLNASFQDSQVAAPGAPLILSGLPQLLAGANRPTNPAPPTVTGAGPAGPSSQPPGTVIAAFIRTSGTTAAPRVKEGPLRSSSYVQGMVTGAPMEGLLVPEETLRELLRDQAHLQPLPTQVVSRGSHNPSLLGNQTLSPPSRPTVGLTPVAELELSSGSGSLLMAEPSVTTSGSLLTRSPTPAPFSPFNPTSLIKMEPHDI
# Procedure, shortened: as §1
# ELK4 = target: T3, ELK4 (Homo sapiens, UniProt P28324-2 1-405); settings: protein: recombinant; tags: N-terminal GST; dsDNA, one strand shown
# T3 sequence: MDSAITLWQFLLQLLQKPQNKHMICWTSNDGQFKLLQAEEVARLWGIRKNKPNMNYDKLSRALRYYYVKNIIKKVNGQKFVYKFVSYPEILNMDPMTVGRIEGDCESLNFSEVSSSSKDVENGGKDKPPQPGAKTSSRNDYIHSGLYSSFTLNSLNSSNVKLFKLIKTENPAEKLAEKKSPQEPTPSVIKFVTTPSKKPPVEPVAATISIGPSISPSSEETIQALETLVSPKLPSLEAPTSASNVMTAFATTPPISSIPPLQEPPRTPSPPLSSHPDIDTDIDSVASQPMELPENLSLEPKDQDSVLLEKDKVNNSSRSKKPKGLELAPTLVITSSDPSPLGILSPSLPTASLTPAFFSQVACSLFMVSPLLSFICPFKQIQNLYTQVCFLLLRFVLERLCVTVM
# Procedure, shortened: as §1
# ETV2 = target: T4, ETV2 (Homo sapiens, UniProt O00321 1-342); settings: protein: recombinant; tags: N-terminal GST; dsDNA, one strand shown
# T4 sequence: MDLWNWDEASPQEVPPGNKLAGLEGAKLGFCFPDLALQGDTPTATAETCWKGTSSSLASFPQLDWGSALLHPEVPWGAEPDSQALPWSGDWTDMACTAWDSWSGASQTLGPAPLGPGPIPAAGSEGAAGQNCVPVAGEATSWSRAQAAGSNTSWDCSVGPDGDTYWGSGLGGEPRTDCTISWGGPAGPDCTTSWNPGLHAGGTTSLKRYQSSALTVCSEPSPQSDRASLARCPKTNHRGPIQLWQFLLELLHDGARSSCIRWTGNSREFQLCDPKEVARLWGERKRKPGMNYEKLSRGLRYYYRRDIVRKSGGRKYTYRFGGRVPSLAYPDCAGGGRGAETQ
# Procedure, shortened: as §1
# ELF3 = target: T5, ELF3 (Homo sapiens, UniProt P78545 1-371); settings: protein: recombinant; tags: N-terminal GST; dsDNA, one strand shown
# T5 sequence: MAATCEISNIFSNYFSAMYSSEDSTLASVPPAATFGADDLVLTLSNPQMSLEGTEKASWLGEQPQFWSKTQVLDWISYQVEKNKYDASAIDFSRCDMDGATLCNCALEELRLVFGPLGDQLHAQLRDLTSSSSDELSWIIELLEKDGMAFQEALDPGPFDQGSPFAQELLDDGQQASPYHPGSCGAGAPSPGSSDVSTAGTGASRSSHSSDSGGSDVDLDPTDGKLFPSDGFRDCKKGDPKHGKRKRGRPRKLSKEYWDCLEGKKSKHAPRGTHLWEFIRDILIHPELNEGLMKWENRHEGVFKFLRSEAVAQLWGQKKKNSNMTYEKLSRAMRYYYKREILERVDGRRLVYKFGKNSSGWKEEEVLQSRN
# Procedure, shortened: as §1
# CRX = CRX (Homo sapiens, UniProt O43186 1-299); settings: protein: recombinant; tags: N-terminal GST; dsDNA, one strand shown
# CRX, sequence (O43186 whole entry): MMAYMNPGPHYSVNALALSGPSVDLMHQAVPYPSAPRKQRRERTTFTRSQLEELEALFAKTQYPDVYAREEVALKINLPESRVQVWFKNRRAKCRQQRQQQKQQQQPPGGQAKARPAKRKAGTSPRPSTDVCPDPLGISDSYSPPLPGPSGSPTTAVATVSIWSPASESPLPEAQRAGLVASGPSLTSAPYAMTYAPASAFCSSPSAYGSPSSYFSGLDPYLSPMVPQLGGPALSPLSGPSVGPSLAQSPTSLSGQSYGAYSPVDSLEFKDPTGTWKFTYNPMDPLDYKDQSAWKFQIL
# Procedure, shortened: as §1
# ETV1 = ETV1 (Homo sapiens, UniProt P50549 1-477); settings: protein: recombinant; tags: N-terminal GST; dsDNA, one strand shown
# ETV1, sequence (P50549 whole entry): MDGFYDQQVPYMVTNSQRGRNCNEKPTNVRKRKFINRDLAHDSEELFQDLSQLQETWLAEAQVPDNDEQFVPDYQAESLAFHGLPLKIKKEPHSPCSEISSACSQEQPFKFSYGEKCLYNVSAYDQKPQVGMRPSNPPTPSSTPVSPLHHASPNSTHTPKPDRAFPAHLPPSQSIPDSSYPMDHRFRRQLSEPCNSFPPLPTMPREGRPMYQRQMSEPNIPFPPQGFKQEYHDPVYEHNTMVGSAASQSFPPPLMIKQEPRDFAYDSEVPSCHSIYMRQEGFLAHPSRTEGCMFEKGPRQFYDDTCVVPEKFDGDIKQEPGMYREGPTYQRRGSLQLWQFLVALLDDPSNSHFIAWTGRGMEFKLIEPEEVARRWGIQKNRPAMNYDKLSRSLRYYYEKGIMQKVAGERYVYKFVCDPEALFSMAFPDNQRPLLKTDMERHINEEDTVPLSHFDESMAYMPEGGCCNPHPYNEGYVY
# Procedure, shortened: as §1
# ERF = target: T6, ERF (Homo sapiens, UniProt P50548 1-548); settings: protein: recombinant; tags: N-terminal GST; dsDNA, one strand shown
# T6 sequence: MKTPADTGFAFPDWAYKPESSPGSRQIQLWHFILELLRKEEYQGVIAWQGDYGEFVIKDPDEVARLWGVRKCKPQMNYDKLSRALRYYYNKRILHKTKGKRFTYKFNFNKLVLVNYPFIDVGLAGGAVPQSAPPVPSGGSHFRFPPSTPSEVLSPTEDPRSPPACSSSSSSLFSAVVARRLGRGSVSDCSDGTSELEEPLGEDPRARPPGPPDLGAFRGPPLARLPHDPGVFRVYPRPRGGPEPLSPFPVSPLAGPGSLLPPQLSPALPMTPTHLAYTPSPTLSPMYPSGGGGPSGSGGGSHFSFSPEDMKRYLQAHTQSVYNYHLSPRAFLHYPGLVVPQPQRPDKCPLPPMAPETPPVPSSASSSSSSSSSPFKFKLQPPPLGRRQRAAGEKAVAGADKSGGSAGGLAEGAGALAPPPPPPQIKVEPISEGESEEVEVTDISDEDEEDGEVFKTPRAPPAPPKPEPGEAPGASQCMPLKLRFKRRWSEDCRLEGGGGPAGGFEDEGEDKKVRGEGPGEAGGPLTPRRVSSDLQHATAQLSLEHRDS
# Procedure, shortened: as §1
# ETV3L = target: T7, ETV3L (Homo sapiens, UniProt Q6ZN32 1-361); settings: protein: recombinant; tags: N-terminal GST; dsDNA, one strand shown
# T7 sequence: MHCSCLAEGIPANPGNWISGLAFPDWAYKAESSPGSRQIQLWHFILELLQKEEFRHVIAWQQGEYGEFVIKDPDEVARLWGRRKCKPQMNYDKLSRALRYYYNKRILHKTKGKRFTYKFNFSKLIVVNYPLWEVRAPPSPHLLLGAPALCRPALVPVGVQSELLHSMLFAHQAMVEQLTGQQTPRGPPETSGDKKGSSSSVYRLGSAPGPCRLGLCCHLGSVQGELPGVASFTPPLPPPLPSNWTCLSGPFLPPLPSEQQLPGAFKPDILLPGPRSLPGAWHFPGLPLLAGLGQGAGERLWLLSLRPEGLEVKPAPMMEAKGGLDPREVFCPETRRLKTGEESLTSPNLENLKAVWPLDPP
# Procedure, shortened: as §1
# ETS2 = target: T8, ETS2 (Homo sapiens, UniProt P15036 1-469); settings: protein: recombinant; tags: N-terminal GST; dsDNA, one strand shown
# T8 sequence: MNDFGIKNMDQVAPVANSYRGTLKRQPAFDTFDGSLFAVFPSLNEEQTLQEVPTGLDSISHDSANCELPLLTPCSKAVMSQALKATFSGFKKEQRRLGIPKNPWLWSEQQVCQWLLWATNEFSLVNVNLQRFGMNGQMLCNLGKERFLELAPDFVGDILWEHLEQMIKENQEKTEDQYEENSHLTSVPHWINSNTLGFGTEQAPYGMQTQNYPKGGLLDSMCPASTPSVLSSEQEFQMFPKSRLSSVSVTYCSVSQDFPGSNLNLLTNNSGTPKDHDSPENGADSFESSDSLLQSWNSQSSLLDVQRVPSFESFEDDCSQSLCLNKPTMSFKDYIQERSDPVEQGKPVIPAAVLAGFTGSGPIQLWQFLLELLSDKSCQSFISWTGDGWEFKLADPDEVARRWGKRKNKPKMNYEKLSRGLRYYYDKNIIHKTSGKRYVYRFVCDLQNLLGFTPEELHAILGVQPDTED
# Procedure, shortened: as §1
# SPDEF = target: T9, SPDEF (Homo sapiens, UniProt O95238 1-335); settings: protein: recombinant; tags: N-terminal GST; dsDNA, one strand shown
# T9 sequence: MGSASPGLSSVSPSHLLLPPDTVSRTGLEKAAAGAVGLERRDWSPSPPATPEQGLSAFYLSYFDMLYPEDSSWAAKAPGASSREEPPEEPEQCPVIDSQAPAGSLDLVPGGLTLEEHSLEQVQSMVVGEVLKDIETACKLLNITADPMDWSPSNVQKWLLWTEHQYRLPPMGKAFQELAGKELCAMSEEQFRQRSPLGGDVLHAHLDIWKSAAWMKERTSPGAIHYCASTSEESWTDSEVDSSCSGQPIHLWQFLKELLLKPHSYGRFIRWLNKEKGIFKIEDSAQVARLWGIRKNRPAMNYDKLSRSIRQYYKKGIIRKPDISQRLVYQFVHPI
# Procedure, shortened: as §1
# ETV7 = target: T10, ETV7 (Homo sapiens, UniProt Q9Y603 1-341); settings: protein: recombinant; tags: N-terminal GST; dsDNA, one strand shown
# T10 sequence: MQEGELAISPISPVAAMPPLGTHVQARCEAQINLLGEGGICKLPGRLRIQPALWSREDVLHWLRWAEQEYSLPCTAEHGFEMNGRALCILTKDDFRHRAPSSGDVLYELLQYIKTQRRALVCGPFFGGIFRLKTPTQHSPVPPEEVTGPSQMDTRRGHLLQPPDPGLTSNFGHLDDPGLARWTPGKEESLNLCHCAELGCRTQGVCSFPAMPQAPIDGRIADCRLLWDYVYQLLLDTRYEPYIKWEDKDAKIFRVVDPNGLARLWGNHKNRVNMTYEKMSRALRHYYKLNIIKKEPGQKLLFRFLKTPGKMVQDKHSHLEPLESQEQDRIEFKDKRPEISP
# Procedure, shortened: as §1
# ELF5 = target: T11, ELF5 (Homo sapiens, UniProt Q9UKW6-2 1-255); settings: protein: recombinant; tags: N-terminal GST; dsDNA, one strand shown
# T11 sequence: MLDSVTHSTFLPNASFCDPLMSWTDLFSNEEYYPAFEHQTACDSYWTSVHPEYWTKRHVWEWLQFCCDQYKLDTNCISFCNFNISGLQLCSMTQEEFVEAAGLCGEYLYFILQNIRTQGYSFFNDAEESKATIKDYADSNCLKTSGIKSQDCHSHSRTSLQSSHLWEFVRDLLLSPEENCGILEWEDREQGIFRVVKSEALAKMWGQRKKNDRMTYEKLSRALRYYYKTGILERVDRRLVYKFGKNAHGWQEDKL
# Procedure, shortened: as §1
# ETV3 = target: T12, ETV3 (Homo sapiens, UniProt P41162-2 1-143); settings: protein: recombinant; tags: N-terminal GST; dsDNA, one strand shown
# T12 sequence: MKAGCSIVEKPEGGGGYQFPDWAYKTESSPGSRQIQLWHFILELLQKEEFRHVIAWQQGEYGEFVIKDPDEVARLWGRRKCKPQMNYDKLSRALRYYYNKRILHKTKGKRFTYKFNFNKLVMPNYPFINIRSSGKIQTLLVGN
# Procedure, shortened: as §1
# ETV6 = ETV6 (Homo sapiens, UniProt P41212 1-452); settings: protein: recombinant; tags: N-terminal GST; dsDNA, one strand shown
# ETV6, sequence (P41212 whole entry): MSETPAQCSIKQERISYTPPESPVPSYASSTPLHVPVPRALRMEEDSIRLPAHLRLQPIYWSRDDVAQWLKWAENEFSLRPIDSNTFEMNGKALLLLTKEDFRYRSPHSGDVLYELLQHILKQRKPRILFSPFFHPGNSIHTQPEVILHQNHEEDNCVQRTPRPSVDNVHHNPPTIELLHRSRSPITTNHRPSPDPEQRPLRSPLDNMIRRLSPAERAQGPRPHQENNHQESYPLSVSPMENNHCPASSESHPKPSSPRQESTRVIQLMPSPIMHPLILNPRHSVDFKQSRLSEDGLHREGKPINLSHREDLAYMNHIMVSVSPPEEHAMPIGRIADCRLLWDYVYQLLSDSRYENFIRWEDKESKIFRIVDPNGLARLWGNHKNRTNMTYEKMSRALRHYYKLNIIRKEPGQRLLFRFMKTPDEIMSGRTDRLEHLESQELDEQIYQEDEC
# Procedure, shortened: as §1
sequence,measurement,setting,value
CCTGGT,binding signal,FEV,"1.25 fold enrichment (6-mer frequency, TF over GST control)"
same,binding signal,ETV5,"1.42 fold enrichment (6-mer frequency, TF over GST control)"
same,binding signal,HSF1,"1.08 fold enrichment (6-mer frequency, TF over GST control)"
same,binding signal,SPIC,"1.34 fold enrichment (6-mer frequency, TF over GST control)"
same,binding signal,ELF4,"1.35 fold enrichment (6-mer frequency, TF over GST control)"
same,binding signal,ELK4,"1.2 fold enrichment (6-mer frequency, TF over GST control)"
same,binding signal,ETV2,"1.56 fold enrichment (6-mer frequency, TF over GST control)"
same,binding signal,ELF3,"1.13 fold enrichment (6-mer frequency, TF over GST control)"
same,binding signal,CRX,"1.1 fold enrichment (6-mer frequency, TF over GST control)"
same,binding signal,ETV1,"1.54 fold enrichment (6-mer frequency, TF over GST control)"
same,binding signal,ERF,"1.37 fold enrichment (6-mer frequency, TF over GST control)"
same,binding signal,ETV3L,"1.53 fold enrichment (6-mer frequency, TF over GST control)"
same,binding signal,ETS2,"1.43 fold enrichment (6-mer frequency, TF over GST control)"
same,binding signal,SPDEF,"1.69 fold enrichment (6-mer frequency, TF over GST control)"
same,binding signal,ETV7,"1.31 fold enrichment (6-mer frequency, TF over GST control)"
same,binding signal,ELF5,"1.58 fold enrichment (6-mer frequency, TF over GST control)"
same,binding signal,ETV3,"1.49 fold enrichment (6-mer frequency, TF over GST control)"
same,binding signal,ETV6,"1.4 fold enrichment (6-mer frequency, TF over GST control)"
